Source: the antibiotic and cytotoxicity screens of Wong et al. (2023)
About 1,500 (3.8%) of roughly 39,000 compounds were called active. This is one part of a sample in which actives are shown more often than they occur.

system: HSkMC (human skeletal muscle cells); test: cytotoxicity call (relative viability < 0.9); conditions: 10 µM

Row | Structure (SMILES) | cytotoxicity call
1 | Cc1cc(C)c(-c2ccc(NC(=O)[C@H](Cc3ccc(C(=O)NCCS(=O)(=O)O)cc3)c3ccc(-c4ccc(C(C)(C)C)cc4)cc3)cc2)c(C)c1 | active
2 | CO[C@@]12[C@H](COC(N)=O)C3=C(C(=O)C(C)=C(N)C3=O)N1C[C@@H]1N[C@@H]12 | inactive
3 | CCCNC(=O)N1C[C@@H](O)COC[C@H]2O[C@H](CC(=O)NCc3ccncn3)CC[C@@H]21 | inactive
4 | CC(CCC(=O)O)C1CCC2C3C(O)CC4CC(O)CCC4(C)C3CC(O)C12C (stereo not given) | inactive
5 | C[C@@H]1CCCCO[C@@H](CN(C)S(=O)(=O)c2ccc(F)cc2)[C@H](C)CN([C@H](C)CO)C(=O)c2cc(NC(=O)Nc3ccc4c(c3)OCO4)ccc2O1 | inactive
6 | C[C@H](CO)N1C[C@H](C)[C@H](CN(C)CC2CCCCC2)OCCCC[C@H](C)Oc2ccc(NS(=O)(=O)c3ccc(Cl)cc3)cc2C1=O | inactive
7 | CC(=O)O[C@H]1CC(C)(C)C[C@H]2[C@]13CO[C@@]21CC[C@H]2[C@@]4(C)CC[C@H](O[C@@H]5OC[C@H](O[C@@H]6O[C@H](CO)[C@@H](O)[C@H](O)[C@H]6O[C@@H]6OC[C@@H](O[C@@H]7O[C@H](CO)[C@@H](O)[C@H](O)[C@H]7O)[C@H](O)[C@H]6O)[C@H](O)[C@H]5O[C@@H]5O[C@H](CO)[C@@H](O)[C@H](O)[C@H]5O)[C@@](C)(CO)[C@@H]4CC[C@@]2(C)[C@]1(C)C[C@H]3O | active
8 | C[C@H]1CC=CC[C@H](c2cccc(Cl)c2)NC(=O)[C@@H](Cc2ccccc2)N(C)C(=O)c2ccccc2O1 | inactive
9 | C[C@H]1CN([C@@H](C)CO)C(=O)Cc2cc(NC(=O)Nc3ccc(C(F)(F)F)cc3)ccc2O[C@H]1CN(C)C(=O)Nc1ccc(C(F)(F)F)cc1 | active
10 | CCS(=O)(=O)N1CC[C@@H]2CO[C@H](CN3CCN(C)CC3)[C@@H]2C1 | inactive
11 | C[C@H](CO)N1C[C@H](C)[C@@H](CN(C)Cc2ccc(C(=O)Nc3ccccc3N)cc2)Oc2ccc(NC(=O)Nc3ccc(F)cc3)cc2CC1=O | inactive
12 | C[C@@H]1CCCCO[C@@H](CN(C)Cc2ccc(C(F)(F)F)cc2)[C@H](C)CN([C@H](C)CO)C(=O)c2cc(NC(=O)NC3CCCCC3)ccc2O1 | inactive
13 | C[C@H](CO)N1C[C@H](C)[C@H](CN(C)Cc2ccccc2C(F)(F)F)OCc2ccccc2-c2c(n(C)c3ccccc23)C1=O | active
14 | C[C@H]1CCCCO[C@@H](CN(C)CC2CCCCC2)[C@@H](C)CN([C@@H](C)CO)C(=O)c2cc(NC(=O)Nc3cccc4ccccc34)ccc2O1 | inactive
15 | CCN(CCO)C(=O)C1CN(C(C)=O)C1 | inactive
16 | CC[C@@H](C)[C@H]1O[C@@]2(CC[C@@H]1C)C[C@H]1C[C@@H](CC=C(C)[C@@H](O[C@H]3C[C@@H](OC)[C@@H](O[C@H]4C[C@@H](OC)[C@@H](O)[C@@H](C)O4)[C@@H](C)O3)[C@@H](C)C=CC=C3CO[C@H]4[C@@H](O)C(C)=C[C@@H](C(=O)O1)[C@]34O)O2.CO[C@H]1C[C@@H](O[C@@H]2[C@@H](OC)C[C@@H](O[C@@H]3C(C)=CC[C@@H]4C[C@@H](C[C@@]5(CC[C@@H](C)[C@H](C(C)C)O5)O4)OC(=O)[C@@H]4C=C(C)[C@H](O)[C@@H]5OCC(=CC=C[C@@H]3C)[C@@]45O)O[C@@H]2C)O[C@@H](C)[C@@H]1O | active
17 | COCCOC(=O)N1C(=O)[C@@]2(c3cc(C#CC4=CCCCC4)ccc31)[C@H](c1ccccc1OCCO)N1[C@H](c3ccccc3)[C@H](c3ccccc3)OC(=O)[C@H]1[C@@H]2C(=O)N1CCc2cc(OC)c(OC)cc2C1 | inactive
18 | CC[C@H](C)[C@H]1O[C@]2(CC[C@@H]1C)C[C@@H]1C[C@@H](C/C=C(\C)[C@@H](O[C@H]3C[C@H](OC)[C@@H](O[C@H]4C[C@H](OC)[C@@H](O)[C@H](C)O4)[C@H](C)O3)[C@@H](C)/C=C/C=C3\CO[C@@H]4[C@H](O)C(C)=C[C@@H](C(=O)O1)[C@]34O)O2 | active
19 | O=C1CN(S(=O)(=O)Cc2ccccc2)C[C@@H]2[C@@H](c3ccc(C#Cc4cccc(F)c4)cc3)[C@H](CO)N12 | active
20 | Cc1noc(C)c1NC(=O)Nc1ccc2c(c1)C(=O)N([C@H](C)CO)C[C@@H](C)[C@@H](CN(C)Cc1ccc(Oc3ccccc3)cc1)O2 | inactive
21 | COc1ccc(C#Cc2ccc3c(c2)[C@]2(C(=O)N3)[C@H](c3ccccc3OCCO)N3[C@H](c4ccccc4)[C@H](c4ccccc4)OC(=O)[C@H]3[C@@H]2C(=O)NC[C@H](O)c2ccccc2)cc1 | inactive
22 | C[C@H](CO)N1C[C@H](C)[C@H](CN(C)Cc2ccc(C(=O)O)cc2)Oc2ccc(NC(=O)CCN3CCOCC3)cc2C1=O | inactive
23 | C[C@@H]1CN([C@@H](C)CO)C(=O)Cc2cc(NC(=O)Nc3ccccc3)ccc2O[C@H]1CN(C)Cc1ccc(C(F)(F)F)cc1 | active
24 | OC[C@H]1CC[C@@H]2O[C@H](CCc3ccc(C#Cc4ccccc4)cc3)[C@H](n3cc(-c4ccccc4)nn3)C[C@@H]2O1 | active
25 | CCC(=O)Nc1ccc2c(c1)OC[C@@H](C)N(C(=O)CN1CCOCC1)C[C@H](C)[C@H](OC)CN(C)C2=O | inactive

Row | Structure (SMILES) | cytotoxicity call
26 | C[C@H](CO)N1C[C@H](C)[C@H](CN(C)C(=O)Nc2ccccc2)Oc2ccc(NC(=O)Nc3ccc(C(F)(F)F)cc3)cc2CC1=O | inactive
27 | CCNC(=O)C[C@@H]1C=C[C@@H](NC(=O)C2CC2)[C@@H](CO)O1 | inactive
28 | C[C@H]1O[C@@H](O[C@H]2[C@@H](O)C[C@H](O[C@H]3[C@@H](O)C[C@H](O[C@H]4CC[C@@]5(C)[C@H](CC[C@@H]6[C@@H]5C[C@@H](O)[C@]5(C)[C@@H](C7=CC(=O)OC7)CC[C@]65O)C4)O[C@@H]3C)O[C@@H]2C)C[C@H](O)[C@@H]1O | active
29 | O=C(C[C@H]1CC[C@H]2NC[C@@H](O)COC[C@@H]2O1)NCCN1CCCCC1 | inactive
30 | COC12C(COC(N)=O)C3=C(C(=O)C(C)=C(N)C3=O)N1CC1NC12 (stereo not given) | inactive
31 | Cc1noc(C)c1S(=O)(=O)N(C)C[C@@H]1Oc2ccc(NC(=O)Cc3cn(C)c4ccccc34)cc2CC(=O)N([C@@H](C)CO)C[C@H]1C | inactive
32 | Cc1ccc(S(=O)(=O)N(C)C[C@@H]2Oc3ccc(NC(=O)Cn4cnnn4)cc3CC(=O)N([C@@H](C)CO)C[C@H]2C)cc1 | inactive
33 | C[C@@H]1CN([C@@H](C)CO)C(=O)c2cccc(NC(=O)Nc3ccc(F)cc3)c2O[C@H]1CN(C)Cc1ccc(C(F)(F)F)cc1 | inactive
34 | C=CCNC(=O)[C@@H]1[C@H]2C(=O)O[C@H](c3ccccc3)[C@H](c3ccccc3)N2[C@H](c2ccc(OCCO)cc2)[C@@]12C(=O)N(C(=O)OCCOC)c1ccc(C#Cc3ccc(OC)cc3)cc12 | inactive
35 | COc1ccc(NC(=O)N(C)C[C@H]2OCCCC[C@H](C)Oc3ccc(NC(=O)Nc4ccc5c(c4)OCO5)cc3C(=O)N([C@@H](C)CO)C[C@@H]2C)cc1 | inactive
36 | C[C@@H]1CCCCO[C@@H](CN(C)C(=O)Nc2ccc(C(F)(F)F)cc2)[C@H](C)CN([C@H](C)CO)C(=O)c2cc(NC(=O)Cc3ccccc3)ccc2O1 | inactive
37 | C=CCC[C@H](Cc1ccc(F)cc1)C(=O)O[C@H](CNC(=O)[C@@H](CC=C)CC(=O)N[C@@H](CO)Cc1ccccc1)c1ccccc1 | inactive
38 | O=C(CCCCC(=O)N/N=C/[C@H](O)[C@@H](O)[C@@H](O)[C@H](O)C(=O)O)NO | inactive
39 | C=C1C=[N+]([O-])N(c2ccc(C(=O)O)cc2)N1 | inactive
40 | C[C@@H]1CN([C@@H](C)CO)C(=O)c2cc(NS(=O)(=O)c3ccc(Cl)cc3)ccc2O[C@@H](C)CCCCO[C@H]1CN(C)C(=O)Cc1ccccc1 | inactive
41 | C[C@H]1CN([C@@H](C)CO)C(=O)c2cccc(NC(=O)Nc3ccc(C(F)(F)F)cc3)c2O[C@@H]1CN(C)Cc1ccccc1 | active
42 | CN(C)CC(=O)N[C@H]1CC[C@H](CCNC(=O)C2CC2)O[C@H]1CO | inactive
43 | O=C(c1ccc(S(=O)(=O)N2CCCCCC2)cc1)N(Cc1cccnc1)c1nc2c(F)cc(F)cc2s1 | inactive
44 | CC1(C)CCC(CN2CCN(c3ccc(C(=O)NS(=O)(=O)c4ccc(NCC5CCOCC5)c([N+](=O)[O-])c4)c(Oc4cnc5[nH]ccc5c4)c3)CC2)=C(c2ccc(Cl)cc2)C1 | inactive
45 | COC1=C2C[C@H](C)C[C@H](OC)[C@@H](O)[C@H](C)/C=C(\C)[C@H](OC(N)=O)[C@H](OC)/C=C/C=C(\C)C(=O)NC(=CC1=O)C2=O | inactive
46 | Cc1ccc(-n2nc(C(C)(C)C)cc2NC(=O)Nc2ccc(OCCN3CCOCC3)c3ccccc23)cc1 | active
47 | Cc1noc(C)c1NC(=O)N(C)C[C@@H]1Oc2ccc(NC(=O)Nc3cccc4ccccc34)cc2C(=O)N([C@@H](C)CO)C[C@@H]1C | inactive
48 | Cc1noc(C)c1S(=O)(=O)Nc1ccc2c(c1)C(=O)N([C@@H](C)CO)C[C@H](C)[C@H](CN(C)Cc1ccccc1)O2 | inactive
49 | CCOC(=O)[C@H]1C/C=C/C[C@H](C(=O)OCC)C(=O)O[C@H]2[C@@H](OC)O[C@H](CO)[C@@H](OC(=O)c3ccc(Br)cc3)[C@@H]2OC1=O | inactive
50 | COc1ccc(C#Cc2ccc3c(c2)[C@]2(C(=O)N3)[C@H](C(N)=O)[C@H]3C(=O)O[C@H](c4ccccc4)[C@H](c4ccccc4)N3[C@@H]2c2ccc(OCCO)cc2)cc1 | inactive
